In the library only some 1.4% were active in any assay of this set; here they are far more common.
TrxR1 inh-1: inhibitors of rat thioredoxin reductase 1; Potency, µM (series often up to 114 µM), usual class: inhibitors; recombinant rTrxR1, NADPH fluorescence consumption, selenite substrate; 390,000 compounds, 1% hits; note: nearly all actives have a fitted effect of over 65% in size
Target sequence (O89049 whole entry, looked up): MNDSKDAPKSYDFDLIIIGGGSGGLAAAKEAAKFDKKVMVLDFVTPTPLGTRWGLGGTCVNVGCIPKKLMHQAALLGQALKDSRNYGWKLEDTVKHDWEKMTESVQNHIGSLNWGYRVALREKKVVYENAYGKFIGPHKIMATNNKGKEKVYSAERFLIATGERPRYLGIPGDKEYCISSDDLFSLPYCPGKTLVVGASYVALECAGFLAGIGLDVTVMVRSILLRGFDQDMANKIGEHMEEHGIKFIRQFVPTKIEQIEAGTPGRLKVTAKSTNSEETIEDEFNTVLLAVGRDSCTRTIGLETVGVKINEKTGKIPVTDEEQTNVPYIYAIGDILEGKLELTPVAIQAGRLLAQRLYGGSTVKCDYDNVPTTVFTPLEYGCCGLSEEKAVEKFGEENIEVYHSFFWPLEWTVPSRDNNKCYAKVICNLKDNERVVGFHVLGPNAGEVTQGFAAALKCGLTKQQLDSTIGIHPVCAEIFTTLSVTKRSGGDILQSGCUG
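Rat TrxR1 (90 nM in the dispensed reagent) was pre-reduced with 400 uM NADPH for 5 min at room temperature, then incubated with compound for 15 min. After 400 uM selenite was added, NADPH fluorescence (Ex 340/Em 450 nm) was followed for 8 min.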
pAkt inh: blocks phosphorylation of Akt; activity change, % for hits at 50 µM; AID 651550; 360,000 compounds, 0.32% hits; Neuro2A IGF-stimulated pAkt S473 HTRF, 20 min; active compounds read low; in the data active = activity change below about -80%; inconclusive = mostly about -51% to -80%
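Neuro2A cells (4,500/well, DMEM with 0.5% FBS) were treated with compound at a single 50 µM final concentration, stimulated with 6 nM IGF for 20 min at 37 °C, and lysed. Phospho-Akt Ser473 was read by HTRF as 665/615 ratio ×10^4.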
TrxR1 substrate: rat thioredoxin reductase 1 substrate activity | 390,000 compounds, 0.01% hits | purified TrxR1 substrate turnover, NADPH consumption readout | O89049 | Potency, µM (highest dose often 114 µM); note: nearly all actives have a fitted effect of over 50% in size
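Rat TrxR1, dispensed at 90 nM, was prereduced with 400 uM NADPH (final) for 5 min at ~22 deg C, then incubated with compound 15 min before 400 uM selenite. A first-read NADPH fluorescence drop versus no-compound background flagged substrates.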
N370S GC: N370S glucocerebrosidase modulation, Gaucher chaperone candidate; P04062; 330,000 compounds, 0.092% hits; Potency, µM (titrated, usually from 59.4 µM), most hits filed as inhibitors; N370S GC spleen homogenate, 4MU-glucoside fluorescence
A-T KAP1 phos: potential ataxia-telangiectasia treatment; Potency, µM (highest dose often 57.5 µM), most hits filed as activators; 320,000 compounds, 0.19% hits; F2112 A-T fibroblasts, KAP-1 phosphorylation AlphaLISA; neocarzinostatin DNA damage 30 min before lysis; AID 485349; note: nearly all actives have a fitted effect of over 45% in size
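hTERT-immortalized A-T patient fibroblasts (F2112), 500 cells/well in OPTI-MEM, 1% FBS, got compounds for 60 min, then NCS for 30 min at 37C. Lysates were then assayed for phospho-KAP-1 by AlphaLISA (anti-pKAP1 donor, anti-KAP1 acceptor beads), 6 hr at 25C.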
Pin1 inh: blocks the human prolyl isomerase Pin1. Q13526. Pin1 FP peptide displacement, HiFluor488, 10 min. Potency, µM (top dose mostly 115 µM), usual class: inhibitors. 390,000 compounds, 0.009% hits. AID 504891; active = well fitted inhibition curve with a large enough effect in the polarisation, with a control signal flat, not every such curve was filed as active; inconclusive = small, poorly fitted or top-dose-only effect, or effect the other way, or a change in a side signal; inactive = no such curve, though single readings can be large or run the other way; the % refers to the polarisation
GR inh: glutathione reductase inhibition, TrxR1 selectivity check; shares compounds with TrxR1 inh-1; purified GR, DTNB reduction absorbance 405 nm kinetic; activity change, negative = inhibition, % at 57.1 µM; 55 tested, under 10 active
TrxR1 inh-2: rat TrxR1 inhibition, primary screen retest | 55 compounds, 50% hits | Potency, µM, usual class: inhibitors | shares compounds with TrxR1 inh-1 | recombinant TrxR1, NADPH fluorescence consumption, selenite substrate
TrxR1 insulin MOA: inhibits TrxR1-driven insulin reduction | shares compounds with TrxR1 inh-1 | TrxR1 Trx-coupled insulin reduction, NADPH absorbance 340 nm | Potency, µM | 55 compounds, 20% hits;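 active = compounds with a measured potency under 100 micromolar; inconclusive = filed, but no rule given; inactive = potency at or above that, or unmeasurable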
TrxR1 inh-3: blocks rat TrxR1 reduction of DTNB; shares compounds with TrxR1 inh-1; purified TrxR1, DTNB reduction, A412; Potency, µM; 55 compounds, 90% hits;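 active = a half-inhibiting concentration could be measured and was below 100 µM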
Of the large screens only hits and unclear results are named; the others gave an inactive call (follow-up assays come after a bar, where shown). Unless noted, calls come from the whole dose curve; as a rule, active = well fitted curve in the direction sought with a large enough effect; inconclusive = small, poorly fitted or top-dose-only effect, or another doubt; inactive = no such curve, though single readings can be large; an effect the other way counts as inactive or inconclusive.

CCOC(=O)COn1c(=O)c(-c2ccco2)[n+]([O-])c2ccccc21	TrxR1 inh-1 8.9µM
COc1ccc(C(=O)/C(=C\c2ccco2)N2C=CC=CC2=C(C#N)C#N)cc1	TrxR1 inh-1 8.9µM
COc1ccc(NC(=O)CSc2nc3ccccc3nc2N2CCC(C)CC2)cc1	none (no result: pAkt inh, N370S GC, A-T KAP1 phos)
O=C(NC(=S)Nc1ccc(N2CCOCC2)cc1)c1cccc(Cl)c1Cl	TrxR1 inh-1 inconclusive
CC(=O)N1CCCc2cc(S(=O)(=O)Nc3ccc(C)c(C)c3)ccc21	none (no result: TrxR1 inh-1, pAkt inh, TrxR1 substrate, N370S GC, A-T KAP1 phos)
Cc1ccc(S(=O)(=O)N(C)C)cc1NC(=O)COC(=O)c1ccc(Cl)cc1	none
Cc1ccc(S(=O)(=O)N(C)C)cc1NC(=O)COC(=O)c1sc2cc(Cl)ccc2c1Cl	TrxR1 inh-1 35µM
CCN(CC)C(=O)CSc1nc(N)c(C#N)c(-c2cccs2)c1C#N	none
N#CC(C#N)=C1C=CC=CN1/C(=C\c1ccco1)C(=O)c1ccc(Br)cc1	TrxR1 inh-1 1.1µM
CCOc1ccc(N(C)S(=O)(=O)c2ccc3c(c2)CCCN3C(C)=O)cc1	none (no result: pAkt inh, N370S GC, A-T KAP1 phos)
Cc1ccc(NC(=O)NCCc2c(C)nn(C)c2C)cc1Cl	none (no result: pAkt inh, N370S GC, A-T KAP1 phos)
COc1ccc2c(c1)cc(C(=O)N[C@H](C(=O)N1CCC(C(=O)O)CC1)C(C)C)n2C	A-T KAP1 phos 7.1µM
Cc1cc2ccccn2c1C(=O)c1ccc([N+](=O)[O-])o1	TrxR1 inh-1 11µM
Cc1cc2c(s1)c1cnn(Cc3ccc(Br)cc3F)c(=O)c1n2C	none (no result: TrxR1 inh-1, pAkt inh, TrxR1 substrate, N370S GC, A-T KAP1 phos)
O=C(C1=C(O)C(=O)N(CCN2CCOCC2)C1c1cccnc1)c1cc2ccccc2o1 (stereo not given)	TrxR1 inh-1 inconclusive
CCOc1ccccc1NC(=O)CSc1nc(N)c(C#N)cc1C#N	pAkt inh -96%, Pin1 inh inconclusive
O=C1CCc2cc(S(=O)(=O)Nc3cccnc3)ccc2N1	none (no result: TrxR1 inh-1, pAkt inh, TrxR1 substrate, N370S GC, A-T KAP1 phos)
Cc1ccc(C2C(C(=O)c3cc4ccccc4o3)=C(O)C(=O)N2CCN2CCOCC2)cc1 (stereo not given)	TrxR1 inh-1 45µM | GR inh inconclusive | TrxR1 inh-2 inconclusive | TrxR1 insulin MOA inactive | TrxR1 inh-3 0.33µM
N#C/C(=C\c1ccc(N2CCCCC2)o1)C(N)=O	Pin1 inh inconclusive
CCOC(=O)COn1c(=O)c(-c2ccc(C)cc2)[n+]([O-])c2ccccc21	none
Cc1cc2ccccn2c1C(=O)c1ccc([N+](=O)[O-])cc1[N+](=O)[O-]	TrxR1 inh-1 3.2µM
COc1cc(C#Cc2c(-c3cncn3C)n(C)c3ccc(-c4ccc(OC)nc4)cc23)cc(OC)c1	A-T KAP1 phos 32µM (no result: N370S GC)
C/C=C/c1ccc(OCCCNC)c(OC)c1	pAkt inh -119%
C(=Nc1ccc(/C=C/c2ccnc3ccccc23)cc1)c1ccc2c(c1)OCO2	none (no result: pAkt inh, N370S GC, A-T KAP1 phos, Pin1 inh)
COc1ccc(F)cc1S(=O)(=O)NC1CC(C)(C)NC(C)(C)C1	pAkt inh -112%
N#C/C(=C/c1ccc(N2CCOCC2)o1)c1ccc(Cl)cc1	TrxR1 inh-1 3.2µM, Pin1 inh inconclusive
Cc1cc2ccccn2c1C(=O)c1cccc([N+](=O)[O-])c1	N370S GC inconclusive
CN1CCN(c2cccc(CNc3nn4c(=O)c5ccccc5nc4s3)c2)CC1	none (no result: TrxR1 inh-1, pAkt inh, TrxR1 substrate, N370S GC, A-T KAP1 phos)
Cc1ccccc1NC(=O)CSc1nc(N)c(C#N)c(-c2cccs2)c1C#N	pAkt inh -101%

Screening results from PubChem BioAssay.
